Measured values reported in PubChem BioAssay (EPA / NIEHS).
Where “and” joins values, the source holds several entries; their conditions need not be identical. Identical values can stand only once. Inconclusive results are not listed. Calls of active or inactive are those of the source. Rule for the calls, unless noted: active = hit-call score of the fitted dose curve at least 0.9, where 1 is the maximum; inactive = score below 0.9.

Assays:
[1] = ACEA_ER_80hr: ACEA Biosciences xCELLigence Real-Time Cell Analysis on Estrogen Receptor Agonism for Proliferation (AID 2282667; active = hit-call score of the fitted dose curve at least 0.9, where 1 is the maximum); settings: T47D proliferation, impedance (xCELLigence), 80 h
How it was run: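 Real-time impedance growth kinetics of human T-47D breast cells read 80 h after dosing, gain-of-signal fitted relative to DMSO. Compounds: 1:4 serial series, top final concentration 100 uM, n = 2.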

[2] = APR_HepG2_CellCycleArrest_24hr: Apredica 24-hour HepG2 Assay for Cell Cycle Arrest (AID 2282905); settings: imaging, actives raise or lower the signal;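 note: cell cycle arrest scored as ratio of 2N to 4N nuclear DNA content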
How it was run: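 Readout: Hoechst 33342 nuclear DNA content by high-content fluorescent imaging, six images/well, 20x. Human HepG2 liver cells, 24 hr compound exposure, 0.39–200 uM, final DMSO 0.5% v/v. Gain or loss fitted relative to DMSO baseline.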

[3] = APR_HepG2_NuclearSize_24hr: Apredica 24-hour HepG2 Assay for Nuclear Size (AID 2282907); settings: high-content imaging, actives raise or lower the signal
How it was run: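 Read-out: nuclear diameter from Hoechst 33342 (2 ug/mL) imaging of fixed HepG2 cells, 20x, six fields/well. Compounds ran at 0.39–200 uM for 24 hr, 0.5% DMSO final. Gain or loss was fitted bidirectionally relative to the DMSO baseline.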

[4] = APR_HepG2_CellLoss_24hr: Apredica 24-hour HepG2 Assay for Cell Loss (AID 2282908); settings: high-content imaging;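 for AC50: fit in both directions so a hit may be cell loss or gain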
How it was run: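 Read-out: Hoechst 33342-stained nuclei counted by automated fluorescence imaging after formaldehyde fixation and Triton permeabilization. Ten concentrations, 0.39 to 200 uM, duplicate wells, 0.5% DMSO final. Gain or loss of signal fitted relative to DMSO baseline.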

[5] = APR_HepG2_MicrotubuleCSK_24hr: Apredica 24-hour HepG2 Assay for Microtubule CSK Stabilty (AID 2282909); settings: HepG2 microtubule cytoskeleton imaging, actives raise or lower the signal
How it was run: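 Read-out: alpha-tubulin immunofluorescence intensity by automated high-content imaging of fixed HepG2 cells after 24 h compound treatment. Ten concentrations, 0.39 to 200 uM, in duplicate; DMSO 0.5% v/v. Taxol positive control; DMSO-normalized bidirectional curve fitting.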

[6] = APR_HepG2_MitoticArrest_24hr: Apredica 24-hour HepG2 Assay for Mitotic Arrest (AID 2282910); settings: high-content imaging, actives raise or lower the signal
How it was run: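 Treatment lasted 24 hr in the human HepG2 line at 0.39–200 uM, solvent held at 0.5% DMSO. Fixed cells were stained with Hoechst 33342 and anti-phospho-histone H3, imaged at 20x, and analysed by gain- or loss-of-signal fitting against DMSO.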

[7] = APR_HepG2_MitoMembPot_24hr: Apredica 24-hour HepG2 Assay for Mitochondrial Membrane Potential (AID 2282911); settings: imaging, actives raise or lower the signal
How it was run: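 Mitochondrial membrane potential imaged via MitoTracker Red CMXRos (250 nM, 30 min pre-fixation) in fixed HepG2 cells with Hoechst nuclear identification. Ten concentrations 0.39–200 uM, 24 h treatment, 0.5% DMSO; CCCP as positive control.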

[8] = APR_HepG2_MitoMass_24hr: Apredica 24-hour HepG2 Assay for Mitochondrial Mass (AID 2282912); settings: high-content imaging, actives raise or lower the signal
How it was run: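 HepG2, 24 hr dosing, 10 concentrations 0.39–200 uM in duplicate, DMSO 0.5% final. MitoTracker Red CMXRos 250 nM, 30 min pre-fix; 3.7% formaldehyde fix. Imaging-based fluorescence intensity; gain/loss fit vs DMSO baseline.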

[9] = APR_HepG2_p53Act_24hr: Apredica 24-hour HepG2 Assay for p53 Activation (AID 2282913); settings: high-content imaging, actives raise or lower the signal;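 note: p53 protein immunofluorescence averaged per cell in HepG2 with Hoechst nuclei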
How it was run: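 Fluorescence imaging of formaldehyde-fixed HepG2 cells labelled for p53 and with Hoechst, 24 h after dosing (0.39–200 uM, duplicate wells, 0.5% v/v DMSO). Signal fitted in both directions relative to DMSO.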

[10] = APR_HepG2_CellCycleArrest_72hr: Apredica 72-hour HepG2 Assay for Cell Cycle Arrest (AID 2282914); settings: high-content imaging, actives raise or lower the signal
How it was run: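 Read-out: nuclear DNA content from Hoechst 33342 high-content imaging (20x, six fields/well) after 3.7% formaldehyde fixation, fitted bidirectionally against DMSO. Treatment was 72 h in HepG2, ten concentrations 0.39–200 uM, duplicate, 0.5% DMSO.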

[11] = APR_HepG2_CellLoss_72hr: Apredica 72-hour HepG2 Assay for Cell Loss (AID 2282915); settings: high-content imaging
How it was run: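 HepG2 cells were exposed for 72 hr to compounds at 0.39–200 uM (ten concentrations, duplicate) in 0.5% v/v final DMSO. Nuclei were stained with Hoechst 33342 after 3.7% formaldehyde fixation, imaged at 20x, and counted; fits bidirectional versus DMSO.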

Measured: AC50

CCCCCCCCCC[N+](C)(C)CCCCCCCCCC
active: [2] 43 µM | [4] 4.36 µM | [5] 10.9 µM | [6] 4.34 µM | [7] 26 µM | [10] 48.2 µM | [11] 3.25 µM
inactive: [1] | [3] | [8] | [9]

CO/C=C(/C(=O)OC)c1ccccc1COc1cccc(C(F)(F)F)n1
active: [1] 20.2 µM | [4] 9.73 µM | [6] 16.8 µM | [7] 16.4 µM | [11] 3.39 µM
inactive: all other assays above

ClC1=C(Cl)[C@]2(Cl)[C@@H]3[C@@H]4C[C@@H]([C@H]5O[C@@H]45)[C@@H]3[C@@]1(Cl)C2(Cl)Cl
active: [1] 10.8 µM | [4] 31.6 µM | [10] 39.2 µM | [11] 34.4 µM
inactive: all other assays above

C=CC(N)=O
inactive: all assays above

CCC(C)(c1ccc(O)cc1)c1ccc(O)cc1
inactive: [2] | [3] | [5] | [10]
active: [1] 285 nM [middle of 4 runs] | [4] 111 µM | [6] 106 µM | [7] 57.6 µM | [8] 127 µM | [9] 101 µM | [11] 108 µM

Cc1ccccc1[N+](=O)[O-]
inactive: all assays above

Oc1ccc(Cl)cc1Cl
inactive: all assays above

CCCCCCCCOC(=O)c1ccccc1C(=O)OCCCCCCCC
active: [1] 75.4 µM
inactive: all other assays above

O=C(NC(=O)c1cc(F)c(F)cc1Cl)Nc1cc(F)ccc1N1CCC(C(=O)O)CC1
inactive: all assays above

Cc1cc(-c2ccc(N)c(C)c2)ccc1N
active: [1] 27 µM and 9.92 µM | [10] 66.7 µM
inactive: all other assays above

Clc1ccc(C(Cl)(Cl)Cl)cc1
inactive: all assays above

CC(C)(c1ccccc1)c1ccc(O)cc1
active: [1] 483 nM [middle of 4 runs] | [4] 84.6 µM | [11] 63.3 µM
inactive: all other assays above

Cc1cc(O)ccc1Cl
inactive: all assays above

CCOP(=S)(OCC)SCSC(C)(C)C
active: [7] 0.0494 µM
inactive: all other assays above

Oc1ccc(C(c2ccc(O)cc2)(C(F)(F)F)C(F)(F)F)cc1
active: [1] 102 nM and 189 nM and 262 nM | [11] 36.7 µM
inactive: all other assays above

O=C(O)C(F)(F)C(F)(F)C(F)(F)C(F)(F)C(F)(F)C(F)(F)C(F)(F)C(F)(F)F
inactive: [1] | [3] | [5] | [7] | [10]
active: [2] 105 µM | [4] 104 µM | [6] 139 µM | [8] 107 µM | [9] 114 µM | [11] 110 µM

CCCCCCOC(=O)c1ccccc1C(=O)OCCCCCC
active: [4] 97.3 µM | [7] 112 µM | [10] 109 µM | [11] 102 µM
inactive: all other assays above

ClC1=C(Cl)[C@]2(Cl)[C@@H]3[C@@H](Cl)[C@H]4O[C@H]4[C@@H]3C1(Cl)C2(Cl)Cl
active: [2] 80.1 µM | [4] 81.7 µM | [5] 82.1 µM | [6] 66.5 µM | [9] 87.7 µM | [10] 86.3 µM | [11] 75.4 µM
inactive: [1] | [3] | [7] | [8]

Cc1cc2c3c(c1)C(c1ccccc1)=N[C@@H](NC(=O)c1ccncc1)C(=O)N3CC2
active: [11] 90.9 µM
inactive: all other assays above

C[C@]12CCC(=O)C=C1CC[C@@H]1[C@@H]2CC[C@]2(C)C(=O)CC[C@@H]12
active: [1] 50 µM and 9.92 µM
inactive: all other assays above

Nc1ccc(-c2ccc(N)cc2)cc1
active: [2] 100 µM | [9] 100 µM
inactive: all other assays above

C[C@]12CCC(=O)C=C1CC[C@@H]1[C@@H]2CC[C@@]2(C)[C@H]1CC[C@]2(C)O
active: [1] 45.5 nM and 64.3 nM and 5.3 µM
inactive: all other assays above

CCOC(=O)C(O)(c1ccc(Cl)cc1)c1ccc(Cl)cc1
inactive: [1]
active: [2] 54.1 µM | [3] 72.9 µM | [4] 72.3 µM | [5] 89.7 µM | [6] 70.5 µM | [7] 7.9 µM | [8] 59.5 µM | [9] 82.7 µM | [10] 44.7 µM | [11] 69.6 µM

CCOCCOC(C)=O
inactive: all assays above

O=S(=O)(O)C(F)(F)C(F)(F)C(F)(F)C(F)(F)C(F)(F)C(F)(F)F
inactive: all assays above

CC#Cc1cc(C)nc(Nc2ccccc2)n1
active: [10] 96.1 µM | [11] 69.8 µM
inactive: all other assays above

CCC(=O)O[C@H]1CC[C@H]2[C@@H]3CCC4=CC(=O)CC[C@]4(C)[C@H]3CC[C@]12C
active: [1] 176 nM and 243 nM and 917 nM | [4] 107 µM | [6] 116 µM | [8] 107 µM | [11] 125 µM
inactive: all other assays above

O=C(O)C(F)(F)C(F)(F)C(F)(F)C(F)(F)C(F)(F)F
inactive: all assays above

O=C(N[C@H]1CN2CCC1CC2)c1cc2ccoc2cn1
active: [7] 0.0336 µM
inactive: all other assays above

CCCN(CCC)N=O
inactive: all assays above

CN(C)CCO
inactive: all assays above

Clc1ccc(Cl)cc1
inactive: all assays above

ClC(Cl)=C(c1ccc(Cl)cc1)c1ccc(Cl)cc1
inactive: [1] | [2] | [3] | [5]
active: [4] 55.3 µM | [6] 60.7 µM | [7] 23.2 µM | [8] 50.4 µM | [9] 57.2 µM | [10] 17 µM | [11] 50 µM

Oc1c(Cl)c(Cl)c(Cl)c(Cl)c1Cl
active: [2] 86.7 µM | [10] 60.8 µM | [11] 55.9 µM
inactive: all other assays above
